Experimental data: PubChem BioAssay AID485275 (NMMLSC, 2010)
Hit rate of the full screen: of about 330,000 compounds, about 1,400 (0.42%) were called active. Many of the other results were omitted from the sample, so actives are more common in it than they were. A number with no mark means an inactive call.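 How the source made its calls: active means plate passing quality check with inhibition over a set limit, or well fluorescence over plate mean plus 4 SD; inactive means the rest.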

test: inhibitors of Candida efflux pumps in yeast, primary screen, S. cerevisiae, Nile Red, multiplex (AID 485275);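 further: Nile Red retained in pooled yeast measured as flow cytometry median fluorescence; 0% = buffer negative control and 100% = Enniatin B positive control; higher means more Nile Red kept so more efflux inhibition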; conditions: S. cerevisiae Candida pump triplex, at 10 µM, active compounds read high

Row | Structure (SMILES) | inhibition
1 | COc1ccc(OCC(=O)NNC(=O)C2CCC2)cc1 | 0.28%
2 | COc1ccc(CCNC(=O)C(=O)NCC2OCCN2S(=O)(=O)c2ccc(F)cc2)cc1OC (stereo unspecified) | 0.07%
3 | Cc1cc(N(C)C)cc(C)[n+]1[O-] | -0.18%
4 | CN1CCN(S(=O)(=O)c2ccc(NC(=S)NC(=O)C3CC3)cc2)CC1 | 10.2% (active)
5 | Cc1nc2c(C(=O)NCc3ccc4c(c3)OCO4)c[nH]n2c(=O)c1Cc1ccccc1F | 0.63% (active)
6 | COc1cc(CNc2ncn[nH]2)ccc1OCc1ccccc1C | 0.06%
7 | CCOC(OCC)c1ccc(/C=C\c2nccc(N)n2)cc1 | -0.05%
8 | CCOc1ccc(NC(=O)c2cccc3c2C(=O)N(CC2CCCO2)C3)cc1 (stereo unspecified) | 0.06%
9 | CCCCN(C(=O)C(CCSC)N1C(=O)c2ccccc2C1=O)c1c(N)n(CCC)c(=O)[nH]c1=O (stereo unspecified) | -0.17%
10 | O=C(Cn1c(COc2ccccc2)nc2ccccc21)Nc1cc(Cl)c(Cl)cc1Cl | 0.72% (active)
11 | Cc1ccc(/C=C(\C#N)C(=O)Nc2cccc3ncccc23)o1 | 6.65% (active)
12 | COc1ccc(-n2nnc3c(=O)n(CC(=O)N4CCC(Cc5ccccc5)CC4)cnc32)cc1 | 0.1%
13 | O=C1NC(=O)C2C1C(c1ccc([N+](=O)[O-])cc1)=NN2Cc1ccccc1 (stereo unspecified) | 1.09% (active)
14 | NC(=O)c1oc2ccccc2c1NC(=O)Cc1ccccc1 | 0.32%
15 | CSCCC(NC(=O)COc1ccccc1)C(=O)OCC(=O)c1cc2ccccc2o1 (stereo unspecified) | -0.18%
16 | C=CCC[C@H](Cc1ccc(F)cc1)C(=O)OC[C@@H](Cc1c[nH]c2ccccc12)NC(=O)[C@H](CC=C)CC(=O)N[C@H](CO)Cc1ccccc1 | -0.27%
17 | CC1CCN(C(=O)CCc2nnc3ccc(NCc4ccco4)nn23)CC1 | 0.1%
18 | CCOC(=O)c1c(NC(=O)C2(C)Cc3ccccc3C(=O)O2)sc2c1CCCC2 (stereo unspecified) | 0.15%
19 | COc1cc(NC(=O)c2ccc3c(c2)OCO3)ccc1NC(=O)c1cccs1 | -0.1%
20 | CCCCCC(=O)NC(=S)NNC(=O)c1ccc([N+](=O)[O-])cc1 | 0.09%
21 | COc1ccccc1CSc1ncc(-c2ccc([N+](=O)[O-])cc2)[nH]1 | 18.3% (active)
22 | Cn1nnnc1SCC(=O)Nc1ccccc1C(=O)NC1CC1 | 0%
23 | Cc1cccc(C)c1NC(=O)C(Cl)C(=O)c1ccccc1 (stereo unspecified) | 0.07%
24 | O=C(Cn1c(-c2cscn2)nc2ccccc21)Nc1ccc(Cl)cc1 | -0.15%
25 | Cc1nn(C)cc1C(=O)c1ccccc1 | -0.06%
26 | CC1CCCC(N2CCN(C(=O)c3ccc(F)cc3)CC2)C1 (stereo unspecified) | -0.1%
